Screening results deposited in PubChem by several laboratories.
CYP2C9 activ = human CYP2C9 activators, primary screen, biochemical, luminescence | recombinant CYP2C9, luciferin-H conversion; stronger effect = higher value; factor 1 = untreated enzyme, 0 = blocked | activation factor at 5 µM | actives 1.4% (n = 96,000) | AID 1024, 2008 | Cytochrome P450 2C9 (Homo sapiens), P11712;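 active means activation factor of 2 or more for CYP2C9 at a 5 µM dose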
PostGolgi yeast = phenotypic screen on post-Golgi transport, primary screen. AID 739, 2007. actives 0.9% (n = 98,000). inhibition, % at 10 µM. post-Golgi transport phenotypic cell assay;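 further: yeast cells grown in 1536-well plates; yeast grown about 18 h at 30C before absorbance read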
CYP2C19 activ = human CYP2C19 activators, primary screen, biochemical, luminescence. Cytochrome P450 2C19 (Homo sapiens), P33261. recombinant CYP2C19, luciferin-H EGE luminescence; stronger effect = higher value; 0 = fully inhibited enzyme, 1 = untreated enzyme. activation factor at 5 µM. 96,000 tested, under 10 active. AID 1025, 2008;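 active means activation factor of at least 2 at 5 µM in the primary screen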
Target sequence (P33261 whole entry, looked up): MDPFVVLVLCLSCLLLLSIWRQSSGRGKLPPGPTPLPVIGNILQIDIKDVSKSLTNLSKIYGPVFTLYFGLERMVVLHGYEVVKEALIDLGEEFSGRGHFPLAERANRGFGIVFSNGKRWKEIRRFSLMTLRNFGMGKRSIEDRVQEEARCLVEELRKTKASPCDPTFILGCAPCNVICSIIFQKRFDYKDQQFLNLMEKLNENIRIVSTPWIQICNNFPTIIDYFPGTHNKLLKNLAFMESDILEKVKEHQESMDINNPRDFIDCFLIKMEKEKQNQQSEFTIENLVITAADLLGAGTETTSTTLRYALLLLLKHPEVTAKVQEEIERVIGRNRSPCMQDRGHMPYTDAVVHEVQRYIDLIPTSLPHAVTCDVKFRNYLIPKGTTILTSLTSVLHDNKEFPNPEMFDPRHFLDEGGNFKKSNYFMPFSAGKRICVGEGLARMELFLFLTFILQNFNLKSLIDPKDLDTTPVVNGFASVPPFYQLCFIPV
CYP2C19 inh = blockers of cytochrome P450 2C19 activity – biochemical, luminescence, ADME assay, primary screen; P33261; CYP2C19 Supersomes, luciferin-H EGE luminescence, 30 min; inhibition, % at 5 µM; actives 21% (n = 96,000);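 active means CYP2C19 inhibition above a set limit at 5 µM in the primary screen, cut at about 50% in these data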
CYP2C9 inh = blockers of cytochrome P450 2C9 activity – biochemical, luminescence, ADME assay, primary screen; CYP2C9 Supersomes, luciferin-H conversion; inhibition, % at 5 µM; actives 20% (n = 96,000);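 active means blocking of liver enzyme CYP2C9 beyond about 50% at 5 µM, limit read from the data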
PostGolgi ctrl = growth inhibition of yeast control strain, primary screen, counter-screen for post-Golgi transport modulator project. efflux-deficient yeast background strain, growth absorbance A615, 16 h. inhibition, % at 10 µM. actives 5% (n = 98,000). AID 738, 2007
Each line names hits and unclear results; the compound was inactive in the other large screens. Only some compounds are listed: those with a hit (about 32% of all), similar ones and a draw of the others. Unless noted, no stated cut-off is given here; in the data, active means inhibition above about 30%; inactive means the rest.

Cn1c(=O)n(Cc2ccc(F)cc2)c(=O)c2c1nc1n2CCCN1C1CCCCC1	none
COc1cccc(NC(=O)CN(c2ccc(C)cc2)S(=O)(=O)c2c(C)nn(C)c2C)c1	CYP2C19 inh 69.1, CYP2C9 inh 75.7
CC(OC(=O)C1CCN(S(=O)(=O)c2ccccc2)CC1)C(=O)Nc1ncc(Cl)cc1Cl (stereo not given)	CYP2C19 inh 75.4, CYP2C9 inh 92.8
O=C1CC(c2ccc(F)cc2)CC(O)=C1C=NCCN1CCN(C(=O)Nc2ccccc2)CC1 (stereo not given)	CYP2C19 inh 77, CYP2C9 inh 54
CCCCCCN=C(C)C1=C(O)C(C(=O)OC)C(C)(C)CC1=O (stereo not given)	none
CCCNC(=O)c1ccccc1NC(=O)CN(c1ccccc1OCC)S(C)(=O)=O	CYP2C9 inh 58
CC1(C)C=Cc2c(c3ccccc3[nH]c2=O)O1	none
O=C(/C=C/c1c(Cl)cccc1Cl)NCCc1ccccc1	CYP2C9 activ 2.7
O=C(NC12CC3CC(CC(C3)C1)C2)N1CCC(O)(c2ccc3c(c2)OCO3)CC1	none
COC(=O)C1=C(C)NC(C)=C(C(=O)OC)C1C(=O)OCCN1C(=O)c2ccccc2C1=O	CYP2C19 inh 80, CYP2C9 inh 71
Oc1cccc(Nc2nc(NCC3CCCO3)c3ccccc3n2)c1 (stereo not given)	CYP2C19 inh 51, CYP2C9 inh 60
COc1ccc(S(=O)(=O)Cc2ccc(C(=O)N3CCN(c4ccc(Cl)cc4)CC3)o2)cc1	CYP2C9 inh 82, PostGolgi ctrl 37
CCN(CC)CCCNC(=O)Cc1c(C(=O)O)n(C)c2ccccc12	none
COc1ccc(C/C(O)=C(\C#N)c2nc3ccccc3s2)cc1	CYP2C9 inh 68
Fc1ccc2nc3n(c2c1F)CCCCCC3	PostGolgi ctrl 40
COc1cc(S(=O)(=O)NCc2ccc3c(c2)OCO3)ccc1Cl	CYP2C19 inh 100
c1cncc(-c2nc(NCC3COc4ccccc4O3)c3ccccc3n2)c1 (stereo not given)	CYP2C9 inh 88, PostGolgi ctrl 47
COC(=O)CN1C(=O)Nc2ccc(Br)cc2C1c1ccccc1Cl (stereo not given)	PostGolgi ctrl 33
COc1ccc(CCNC(=O)/C=C/c2ccc(C)cc2)cc1OC	none
Cc1cccc(OC(=O)CN2C(=O)C3C4CCC(C4)C3C2=O)c1C (stereo not given)	none
O=S(=O)(c1ccccc1)N1CCN(c2ncnc3sc(-c4ccccc4)cc23)CC1	CYP2C19 inh 82, CYP2C9 inh 93
Cc1ccc(NC(=O)CC(O)(C(F)(F)F)C(F)(F)F)cc1	CYP2C19 inh 59
COc1ccc(-c2csc(/C(C#N)=C(\O)CSc3nccn3C)n2)cc1OC	CYP2C9 inh 69
CN(C)S(=O)(=O)N1CCN(c2ccccc2Cl)CC1	CYP2C19 inh 91.6, CYP2C9 inh 81.3
COc1ccc(S(=O)(=O)N(CCc2ccccc2)CC(=O)NC(C)C)cc1	CYP2C19 inh 56, CYP2C9 inh 58
Cc1cc(C)n2nc(SCC(=O)N(C)Cc3ccccc3)nc2n1	none
O=C(CCCNC(=O)/C(=C\c1ccc(F)cc1)NC(=O)c1ccccc1)OCc1ccccc1	CYP2C19 inh 63
O=c1[nH]c(N2CCN(c3ccccc3)CC2)nc2c1CCCC2	none
Cc1ccc(N2CCN(CCc3nc4cc(NC(=O)c5ccco5)ccc4n3C)CC2)cc1	CYP2C9 inh 69
CCN(CC)CCn1c2ccc(F)cc2c2nc(C)sc21	none
Cc1ccc(C2NC(=O)Cc3ccccc32)cc1 (stereo not given)	CYP2C19 inh 65.1
CC(=O)N1CCc2cc(S(=O)(=O)NCCN3CCC(C)CC3)ccc21	CYP2C19 inh 50.8
O=C(CNC1=NCCC1)c1ccc2c(c1)OCCO2	none
O=C(COc1ccccc1Cl)NCc1ccncc1	CYP2C19 inh 94, CYP2C9 inh 78
CCC1Oc2ccc(C)cc2N(CC(=O)N(Cc2cccnc2)Cc2ccc(C)o2)C1=O (stereo not given)	CYP2C19 inh 72, CYP2C9 inh 63
O=S(=O)(c1cc(Cl)ccc1Cl)N1CC2CCCN2c2ccc(C(F)(F)F)cc21 (stereo not given)	CYP2C9 inh 82
CCOc1ccc(C(=O)N(C)C2CCS(=O)(=O)C2)cc1 (stereo not given)	none
C=CCN1C(=O)C(O)(CC(=O)c2ccc(OC)cc2OC)c2cc(Br)ccc21 (stereo not given)	CYP2C19 inh 63, CYP2C9 inh 82
COc1ccc(OC)c(S(=O)(=O)N(C)CC(=O)N2CCc3ccccc3C2)c1	CYP2C19 inh 67.8, CYP2C9 inh 80.2
COc1ccccc1OCC(O)CN1C(=O)NC(C)(C)C1=O (stereo not given)	none
COc1cccc2cc(C(=O)NCc3ccco3)c(=Nc3ccc(C(=O)O)cc3)oc12	none
Cc1cc(=O)[nH]c(Nc2c(C)n(C)n(-c3ccccc3)c2=O)n1	none
CC(=O)/C=C(\C)NCCNc1c(F)c(F)c(CO)c(F)c1F	CYP2C19 inh 79
CCOC(=O)N1CCN(Cc2nc3c(c(=O)[nH]c(=O)n3C)n2Cc2cc(C)ccc2C)CC1	CYP2C9 inh 72
CCNc1nc(Oc2ccc(Cl)cc2Cl)cc(C(F)(F)F)n1	CYP2C9 inh 63
CS(=O)(=O)N1CCN(C(=O)c2ccccc2)C1	none
CC(C)OCC(O)CS(=O)Cc1ccccc1 (stereo not given)	none
OC1(c2ccc(F)cc2)CCN(Cc2ccccc2)C1 (stereo not given)	CYP2C19 inh 84
CC1CC(C)CN(S(=O)(=O)c2ccc(F)c(C(=O)Nc3ccc(Cl)cc3F)c2)C1 (stereo not given)	none
CCOC(=O)C1CCN(c2ncnc3c2oc2ccc(Cl)cc23)CC1	CYP2C19 inh 80.5, CYP2C9 inh 53.0, PostGolgi ctrl 33.3
CCOC(=O)C1CCN(C(c2ccc(OC)c(OC)c2)c2sc3nc(C)nn3c2O)CC1 (stereo not given)	none
CC(C)=CC(=O)Nc1nnc(C(C)C)s1	none
CC(=O)c1cccc(S(=O)(=O)N2CCN(c3nc4cc(C)cc(C)c4cc3C#N)CC2)c1	CYP2C19 inh 58.4, CYP2C9 inh 67.0
COc1cc(C)c(CN2CCCCC2CO)cc1C (stereo not given)	none
CCn1c(SCC(=O)Nc2nnc(C)s2)nnc1-c1ccco1	none
Cn1c(=O)c2c3c(sc2n2c(SCc4ccc5c(c4)OCO5)nnc12)COC(C)(C)C3	none (no result: PostGolgi yeast, PostGolgi ctrl)
Clc1cccc(CSc2nccn2-c2ccccc2)c1	CYP2C19 inh 73
O=C1NC(Nc2nccs2)(C(F)(F)F)C(=O)N1CCc1ccccc1 (stereo not given)	CYP2C19 inh 89, CYP2C9 inh 85
O=C(Nc1ccccc1O)c1cc(S(=O)(=O)N2CCOCC2)c(Cl)cc1Cl	none
C=CCN(CC=C)CC(O)Cn1c2ccccc2c2ccccc21 (stereo not given)	CYP2C19 inh 73.1
CCn1c(-c2cc3ccccc3cc2O)n[nH]c1=S	CYP2C19 inh 52.5
CC(O)c1cccc(NC2=CC(=O)CC(C)(C)C2)c1 (stereo not given)	none
